# Screening results (PubChem)
# An excerpt weighted towards active compounds, which were near 1.5% of everything screened.
# ALOX12 inh = Primary qHTS assay for inhibitors of human arachidonate 12S-lipoxygenase (ALOX12): Round 2 | AID 1671190, 2021 | purified 12hLO, xylenol orange hydroperoxide absorbance | 580,000 tested, 1.1% active | Potency, µM (series often up to 108 µM), for inactives: at the top dose activity change, negative = inhibition, most hits filed as inhibitors; also: potency is read from the fitted curve at half-maximal effect; % is scaled to controls: 0 for no effect and ±100 for the full control effect
# Target sequence (P18054 whole entry, looked up): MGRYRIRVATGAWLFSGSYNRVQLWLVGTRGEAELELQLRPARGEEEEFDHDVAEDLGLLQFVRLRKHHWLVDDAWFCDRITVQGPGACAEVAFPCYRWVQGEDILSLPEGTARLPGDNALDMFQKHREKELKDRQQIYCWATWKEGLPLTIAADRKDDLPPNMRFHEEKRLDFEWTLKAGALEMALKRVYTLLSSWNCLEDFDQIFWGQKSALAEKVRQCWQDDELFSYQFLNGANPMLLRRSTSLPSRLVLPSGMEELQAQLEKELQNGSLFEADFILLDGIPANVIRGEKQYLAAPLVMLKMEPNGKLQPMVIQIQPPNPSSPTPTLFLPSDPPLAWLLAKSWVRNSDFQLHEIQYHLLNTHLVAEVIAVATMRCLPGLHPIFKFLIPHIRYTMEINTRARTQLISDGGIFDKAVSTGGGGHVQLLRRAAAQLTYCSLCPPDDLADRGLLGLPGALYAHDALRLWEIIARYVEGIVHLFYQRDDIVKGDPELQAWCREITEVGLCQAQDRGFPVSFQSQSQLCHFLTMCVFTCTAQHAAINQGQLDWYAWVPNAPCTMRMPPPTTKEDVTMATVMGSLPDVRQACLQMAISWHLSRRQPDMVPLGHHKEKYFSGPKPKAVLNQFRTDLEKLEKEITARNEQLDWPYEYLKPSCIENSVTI
#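 Hydroperoxide product was detected by ferrous iron/xylenol orange as the 573 to 405 nm absorbance ratio. Arachidonic acid at 40 uM (final) was turned over for 30 min at room temperature by 150 nM human 12hLO, pH 7.0 Hepes buffer, after 15 min compound preincubation.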
# Nrf2 ARE act = qHTS of Nrf2 Activators; Potency, µM (series often up to 46.1 µM), for the others: at the top dose activation, most hits filed as activators; 410,000 tested, 0.31% active; AREc32 ARE-luciferase reporter (MCF7-derived line), luminescence, 24 h; AID 624171, 2012; also: potency is read from the fitted curve at half-maximal effect; % of control where 0% means no effect; nearly all actives have a fitted effect of over 65% in size
#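 Luciferase luminescence (Steady-Glo, 30 min at room temperature) served as the read-out of ARE activation in AREc32 cells treated with compounds for 24 hr at 37 deg C.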
# uPA surface inh = qHTS for Inhibitors of Cell Surface uPA Generation; cell surface uPA generation assay, qHTS; 330,000 tested, 0.31% active; AID 540303, 2011; Potency, µM (highest dose often 38.3 µM), inactives show top-dose activity change, negative = inhibition, most hits filed as inhibitors; active = well fitted inhibition curve with a large enough effect; inconclusive = small, poorly fitted or top-dose-only effect; inactive = no such curve, though single readings can be large or run the other way; tested in mouse RAW 264.7 cells; also: potency is read from the fitted curve at half-maximal effect; % is scaled to controls: 0 for no effect and ±100 for the full control effect; nearly all actives have a fitted effect of over 55% in size
# a7 integrin act = qHTS for Activators of Integrin-Mediated Alleviation for Muscular Dystrophy; alpha7betagal myoblasts, beta-gal FDG fluorescence, 48 h; Potency, µM (highest dose often 38.3 µM), for inactives: top-dose activation, most hits filed as activators; 350,000 tested, 0.064% active; AID 624291, 2012;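 also: potency is read from the fitted curve at half-maximal effect; 100% = response of the positive control SU9516; nearly all actives have a fitted effect of over 60% in size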
#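 Alpha7betagal+/- myoblasts (passage 13) were plated 16-24 hr, then exposed to compounds (1:260 dilution of DMSO stock) for 48 hours at 37C. After MPER lysis, β-galactosidase reporter activity was read as FDG fluorescence (ex 480/em 540) after 30 minutes.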
# IL2 activator = qHTS of IL-2 Activators | IL-2 activation reporter assay, cell-based qHTS; stimulated with anti-CD3/CD4/CD28 beads; in transgenic mouse T cells | activation, % (series mostly up to about 46 µM) | 360,000 tested, 0.065% active | AID 652025, 2013; in the data active = activation above about 50%; inconclusive = mostly about 30% to 49%; also: 0% is about no effect
#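 Unstimulated transgenic mouse T cells, 750 per well, received compound and, after 60 minutes, anti-CD3/anti-CD4 bead plus anti-CD28 stimulation. EGFP and DsRed were quantified after 18 hours.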
# Active calls of the source: *; ? = inconclusive; · = not tested or not shown; ! = not confirmed by another sample; [ ] = dose if it differs, or a comment. Unless noted, calls follow the shape of the dose curve; as a rule, active = well fitted curve in the direction sought with a large enough effect; inconclusive = small, poorly fitted or top-dose-only effect, or another doubt; inactive = no such curve, though single readings can be large; an effect the other way counts as inactive or inconclusive.
SMILES,ALOX12 inh,Nrf2 ARE act,uPA surface inh,a7 integrin act,IL2 activator
O=C(C1CCCN(Cc2cccc3ccccc23)C1)N1CCc2ccccc2C1 (configuration not stated),0.63µM*,·,·,·,·
COc1ccc(CN2CCC(Cc3ccccc3)CC2)cc1OC,?,0%,?,-53%,0
C/C(=N/NC(N)=S)c1ccc(Br)s1,25µM*,12%,-6%,-46%,0
CC(C)(C)CC(C)(C)NC(=O)Nc1cccc([N+](=O)[O-])c1,-24%,6%,10µM*,-46%,-1
N#Cc1c(NC(=O)CSc2ncnc3ccccc23)sc2c1CCCC2,-16%,·,·,·,·
N=c1c2c(n(Cc3ccc(Br)cc3)c3c1CCC3)CCCC2,-10%,0%,4µM*,-57%,-2
COC(=O)c1cc(-c2ccc(C)o2)nc2ccccc12,6.3µM*,2%[9.22 µM],-7%,-5%,-1
COc1ccc(CCN(C)C/C=C/c2ccccc2[N+](=O)[O-])cc1OC,0.89µM*,1%,-7%,-36%,0
Brc1cccc(-c2nc3c4ccccc4ccn3c2Cc2ccsc2)c1,-3%,11µM*,·,·,0
NCCCN1C(=O)CC[C@H]2CN(C(=O)c3ccc4c(c3)CCC4)CC[C@H]21,-5%,·,·,·,·
Cc1ccc(/C=C2\Sc3ccccc3C2=O)s1,2%,11µM*,0%,-22%,-2
O=C(Nc1c(-c2ccccc2)[nH][nH]c1=O)c1ccc2c(c1)OCO2,-2%,·,·,·,0
CNc1c(NC(=O)c2ccccc2Br)c(=O)oc2ccccc12,-3%,·,·,·,·
CC(C)(C)c1ccc(C2C(C(=O)c3ccco3)=C(O)C(=O)N2CC2CCCO2)cc1 (configuration not stated),22µM*,0%,8%,-7%,1
Nc1ccc(NC(=O)c2ccco2)c(Cl)c1,-1%,0%,1%,-15%,1
Cc1nc2c3cc(F)ccc3n(Cc3ccc(F)cc3)c2s1,-2%,-1%,3.5µM*,-4%,-5
CCCCOc1ccc(C(NC(=O)OCC)NC(=O)OCC)cc1,-13%,0%,1%,-3%,0
O=C(/C=C/c1ccccc1Cl)Nc1cccc(S(=O)(=O)NC2=NCCCCC2)c1,-16%,15%,-7%,-6%,6
O=C(O)c1cccc2c1C(=O)c1ccccc1-2,101%,2%,5%,2%,0
CCSc1nc2c([nH]1)c(=O)n(C)c(=S)n2C,10µM*,-1%,-1%,5%,0
COc1ccc(C(=O)n2nc(-c3ccco3)nc2NCc2cccs2)cc1OC,7.9µM*,8%,·,·,·
COc1ccc(C2C(C(=O)C(C)(C)C)=C(O)C(=O)N2Cc2ccccc2)cc1 (configuration not stated),-25%,0%,-4%,16%,-2
O=C(Nc1ccccc1)NC1CCSc2ccccc21 (configuration not stated),-3%,·,·,·,·
CCOC(=O)c1c(NC(=O)C(=O)NCc2ccncc2)sc2c1CC(C)(C)OC2,44%,·,·,·,·
COc1ccc(OCCOC(=O)COc2ccc3ccccc3c2)cc1,-27%,·,·,·,·
SMILES,ALOX12 inh,Nrf2 ARE act,uPA surface inh,a7 integrin act,IL2 activator
O=C(NCCC1=CCCCC1)c1ccc(=O)oc1,0%,13%,-4%,8%,-4
COCCc1nncn1C1CCN(C(=O)c2ccc(C)cc2)CC1,30%,·,·,·,·
Cc1cccc(C(=O)NC(=S)NNC(=O)COc2c(C)cccc2C)c1,25µM*,0%,7%,16%,-1
COCCn1c(CCC(=O)Nc2ccc(C)cc2)nc2c1c(=O)[nH]c(=O)n2CC(C)C,6%,·,·,·,·
C#CCNC(=O)CSc1nc(-c2cccs2)nc2ccccc12,0%,·,·,·,·
CCOc1ccc(S(=O)(=O)N(C(=O)c2ccco2)c2cc3sc(=O)oc3c3ccccc23)cc1,32µM*,10%,-3%,-26%,0
Cc1ccc(S(=O)(=O)N2CN(CC3CCCO3)c3nc4ccccc4nc32)c(C)c1 (configuration not stated),-28%,0%,0%,11µM*,-1
S=C(NCCN1CCOCC1)N1CCN(c2cccc(Cl)c2)CC1,5.6µM*,2%,-5%,22%,1
CCOn1c(=O)c(-c2cc3ccccc3o2)[n+]([O-])c2ccccc21,·,6%,4%,-1%,52*
O=C(Nc1cc(-n2cnnn2)ccc1Cl)c1ccncc1,-1%,·,·,·,·
CCN1C(=O)[C@@H]2[C@@H](c3ccc(SC4CCCCC4)cc3)N3CCCC[C@@]3(C(=O)OC)[C@@H]2C1=O,40µM*,0%,15%,7%,1
Cc1ccc(S(=O)(=O)c2ccc(C)cc2)cc1,3%,-1%,9%,25%,-2
COc1ccc(-c2cc(C(=O)NNC(=S)NC(=O)c3c(-c4ccccc4)noc3C)[nH]n2)cc1,11µM*,0%,-11%,-32%,-4
CC(C)Cc1cc(Cn2cc(-c3cncnc3)nn2)no1,0%,·,·,·,·
COc1ccc(N/C=C2\C(=O)CCc3c2oc2cc(Cl)c(O)c(Cl)c32)cc1,6.3µM*,7.1µM*,-7%,?,268*
CC(C)=CCC/C(C)=C/CNC(=O)C[C@H]1C[C@H](C(=O)N2CCOCC2)[C@@]2(C)c3[nH]c4cc(CCC(=O)N(C)C)ccc4c3CCN2C1=O,-9%,7%,10µM*,-4%,-1
CC(=O)Nc1ccc(S(=O)(=O)Nc2nc3ccccc3nc2Nc2cccc(C)c2)cc1,-5%,·,·,·,·
CC(=O)Oc1ccccc1/C=C/c1ccc2ccccc2[n+]1C,?,11µM*,?,-1%,-1
O=C(Nc1cccc(-c2nnc3n2CCCC3)c1)c1cccc(F)c1,0%,·,·,·,·
COc1ccc(CNC(=O)COC(=O)Cc2n[nH]c(=O)c3ccccc23)cc1,18%,·,·,·,·
c1ccc(-c2cnc(CSc3nnnn3-c3ccccc3)o2)cc1,6%,·,·,·,·
COc1cc(-c2nn3c(C4CCCCC4)nnc3s2)cc(OC)c1OC,25µM*,3%,0%,4%,1
CC[C@H](C)[C@H](NC(=O)c1ccc2nc(-n3cccc3)sc2c1)C(=O)NCc1ccccn1,5%,·,·,·,·
C=C1CCC[C@]2(C)C[C@H]3OC(=O)C(CN4CC(C)OC(C)C4)[C@H]3C[C@@H]12 (some centres not stated),0%,?,?,-49%,-4
O=c1c2ccccc2sn1-c1ccc(F)cc1,?,20%,?,-43%,-1
O=C(Nc1ccc(Cl)cc1)c1csc(C(O)c2cccc(OC(F)(F)F)c2)n1 (configuration not stated),14µM*,·,·,·,·
O=C(O)CCCN1C(=O)/C(=C\C(Cl)=C\c2ccccc2)SC1=S,0%,?,5µM*,-77%,-3
CC(C)(C)c1ccc(C(=O)NC(=S)NCc2ccco2)cc1,14µM*,3%,10%,-12%,-2
